In PubChem BioAssay one finds composite z-score and z-score data, which are given here for five compounds.

For assay [1], the system named is Wnt5a (protein binding on small-molecule microarray). Description: Wnt5a binders on small-molecule microarray, primary screen, biophysical, 635/667 nm fluorescence (AID 1142).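 Further: fluorescence read at 667 nm with signal to noise per printed feature.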 As to conditions: 635 nm fluorescence, higher = more signal.
Assay [2] can be described thus: cell viability in Huh7 cells, primary screen, cytotoxicity control for HCV replication inhibitor project, CellTiter-Glo luminescence, basal, 48 h (AID 1143).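 Further: Huh7 hepatoma cells carrying a hepatitis C replication reporter with no stimulus; test concentration not given here.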 As to conditions: Huh7 HCV replicon, higher = more signal, called active from +8 up or from −8 down. (In ATP-based viability assays light output follows the ATP content of the culture.)
Assay [3] in a line: P. aeruginosa biofilm formation inhibitors, primary screen, PAO1 strain, BacTiter-Glo luminescence, LB-PBS (AID 1144). As to conditions: 12 h, higher = more signal.
Assay [4] is described as follows: CREB reporter modulators without forskolin, primary screen, cell-based, PC12, CRE-LacZ reporter, unstimulated (AID 1145). As to conditions: no forskolin, luminescence, 4.5 h, higher = more signal, called active from +8 up or from −8 down.
A short description of assay [5]: CREB reporter modulators under forskolin, primary screen, cell-based, PC12, CRE-LacZ reporter, forskolin-stimulated (AID 1146).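 Further: PC12 cells with 6xCRE LacZ reporter stimulated by forskolin 10 µM; beta-galactosidase reporter signal reflecting CREB driven transcription.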 As to conditions: luminescence, 4.5 h, higher = more signal, called active from +8 up or from −8 down.
The target of assay [6] is Streptavidin (Streptomyces avidinii) (UniProt P22629). Kind of assay: streptavidin binders on small-molecule microarray, primary screen, artefact control for SMM compound annotation, biophysical, 635/667 nm fluorescence (AID 1147).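 Further: signal reflects streptavidin binding to arrayed compounds as a control protein.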 As to conditions: streptavidin binding, higher = more signal.
Assay [7] in a line: small-molecule binders of probe aInhba, primary screen, biochemical, small-molecule microarray, 635/667 nm fluorescence (AID 1148).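 Further: score merges 667nm spot fluorescence with signal-to-noise for antibody binding to printed compounds.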 As to conditions: higher = more signal.
The target of assay [8] is Torsin-1A (Homo sapiens) (UniProt O14656). Description: torsin A binders from cell lysate, primary screen, small-molecule microarray, wild-type, 635/667 nm (AID 1149). As to conditions: COS7 hTOR1A-WT lysate, 635 nm fluorescence, higher = more signal.
The target is the same in assay [9]. Description: small-molecule binders of mutant TOR1A in lysate, primary screen, cell lysate, small-molecule microarray, COS7 lysate, 635/667 nm fluorescence (AID 1150).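 Further: score pools 667 nm emission and signal to noise measuring lysate protein binding.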 As to conditions: COS7 hTOR1A mutant lysate, 635 nm fluorescence, higher = more signal.
For assay [10], the system named is Sonic hedgehog protein (Shh). Kind of assay: small-molecule binders of Shh protein, primary screen, biochemical, small-molecule microarray, 635/667 nm fluorescence (AID 1151).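 Further: Shh protein binding to compounds spotted on small-molecule microarray slides; score combines spot fluorescence intensity with signal-to-noise across triplicate slides.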 As to conditions: small-molecule microarray binding, 635 nm fluorescence; higher = more signal.
Assay [11] in a line: E. coli DRC41 culture turbidity changes, primary screen, E. coli filamentation inducer project, strain DRC41, OD650, 48 h (AID 1152).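 Further: E. coli MC1000 strain DRC41 lacking acrAB efflux pump and sulA.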 As to conditions: E. coli DRC41 (acrAB sulA), higher = more signal, called active from +8 up or from −8 down.
Assay [12] in a line: small-molecule binders of probe aLefty1, primary screen, biochemical, small-molecule microarray, 635/667 nm fluorescence (AID 1153).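 Further: score merges spot fluorescence with signal-to-noise ratio from the scanned slide images.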 As to conditions: higher = more signal.
A short description of assay [13]: PSAC antagonists in infected red cells, primary screen, cell-based, P. falciparum Indochina, OD700, 1 h (AID 1154). As to conditions: P. falciparum Indochina infected RBC osmotic lysis, higher = more signal, called active from +8 up or from −8 down.
Assay [14] is described as follows: PSAC antagonists in infected red cells, primary screen, cell-based, P. falciparum Indochina, OD700, 2 h (AID 1155).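 Further: lysis reports solute entry through the parasite surface anion channel PSAC; channel blockers reduce lysis of infected cells.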 As to conditions: P. falciparum Indochina infected erythrocytes, osmotic lysis OD700; higher = more signal, called active from +8 up or from −8 down.
A short description of assay [15]: osmotic lysis modulators in infected erythrocytes, primary screen, PSAC antagonist project, cell-based, P. falciparum Indochina, OD700, 3 h (AID 1156). As to conditions: higher = more signal, called active from +8 up or from −8 down.
Assay [16] in a line: PSAC antagonists in infected red cells, primary screen, cell-based, P. falciparum Indochina, OD700, 18 h (AID 1157). As to conditions: P. falciparum Indochina infected erythrocytes, osmotic lysis OD700, 18 h; higher = more signal, called active from +8 up or from −8 down.
Assay [17] can be described thus: modulators of S6 phosphorylation in cells, primary screen, cell-based, A549, cytoblot, luminescence, serum-stimulated (AID 1158).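 Further: serum-stimulated A549 lung adenocarcinoma cells; signal is phosphorylated S6 detected by cytoblot immunostaining with HRP secondary.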 As to conditions: A549 phospho-S6 cytoblot, 5 h, higher = more signal.
The target of assay [18] is NADPH oxidase 2 (Homo sapiens) (UniProt P04839). Kind of assay: NOX2-dependent H2O2 signal modulators, primary screen, NOX inhibitor project, cell-based, HEK293-NOX2, PMA-stimulated, Amplex Red fluorescence (AID 1159). Further: test concentration not given here. As to conditions: 45 min, higher = more signal, called active from +8 up or from −8 down.
The target in assay [19] is NADPH oxidase 4 (Homo sapiens) (UniProt Q9NPH5). Kind of assay: NOX4-dependent H2O2 signal modulators, primary screen, NOX inhibitor project, cell-based, HEK293-NOX4, tetracycline-induced, Amplex Red fluorescence (AID 1160). As to conditions: 45 min, higher = more signal, called active from +8 up or from −8 down.
The target in assay [20] is NADPH oxidase 5 (Homo sapiens) (UniProt Q96PH1). Kind of assay: NOX5-dependent H2O2 signal modulators, primary screen, NOX inhibitor project, cell-based, HEK293-NOX5, Amplex Red fluorescence (AID 1161). As to conditions: HEK293-NOX5, ionomycin, 45 min, higher = more signal.

Structures are written as SMILES. Active and inactive are the calls of the source. Unless noted, how the calls were made is not given here.

Sequence of NADPH oxidase 4 (Homo sapiens) (Q9NPH5 whole entry, looked up): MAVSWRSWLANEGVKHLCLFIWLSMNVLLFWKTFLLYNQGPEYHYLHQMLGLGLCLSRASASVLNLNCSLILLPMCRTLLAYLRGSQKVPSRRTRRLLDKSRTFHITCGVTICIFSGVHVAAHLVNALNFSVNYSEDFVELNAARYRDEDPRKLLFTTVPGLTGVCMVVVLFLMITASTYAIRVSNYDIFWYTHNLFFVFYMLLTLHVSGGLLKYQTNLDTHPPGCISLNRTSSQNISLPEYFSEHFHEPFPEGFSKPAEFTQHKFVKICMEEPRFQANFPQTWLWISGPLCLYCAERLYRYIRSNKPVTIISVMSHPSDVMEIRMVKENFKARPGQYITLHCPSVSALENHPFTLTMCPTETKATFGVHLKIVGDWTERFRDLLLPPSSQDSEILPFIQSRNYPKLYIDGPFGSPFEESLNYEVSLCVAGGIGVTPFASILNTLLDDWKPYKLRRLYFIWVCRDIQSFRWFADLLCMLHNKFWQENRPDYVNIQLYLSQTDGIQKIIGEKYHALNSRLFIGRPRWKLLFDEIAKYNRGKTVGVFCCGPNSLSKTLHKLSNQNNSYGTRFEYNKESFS
Sequence of Torsin-1A (Homo sapiens) (O14656 whole entry, looked up): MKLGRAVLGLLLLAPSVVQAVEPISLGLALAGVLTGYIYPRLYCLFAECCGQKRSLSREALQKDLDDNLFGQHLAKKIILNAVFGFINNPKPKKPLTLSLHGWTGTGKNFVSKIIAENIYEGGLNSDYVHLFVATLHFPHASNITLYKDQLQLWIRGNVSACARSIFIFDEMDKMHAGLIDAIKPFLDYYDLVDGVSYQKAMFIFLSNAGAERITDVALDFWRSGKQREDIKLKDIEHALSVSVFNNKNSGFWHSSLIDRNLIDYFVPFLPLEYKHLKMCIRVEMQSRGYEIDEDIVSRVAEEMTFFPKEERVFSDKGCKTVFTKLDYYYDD
Sequence of Streptavidin (Streptomyces avidinii) (P22629 whole entry, looked up): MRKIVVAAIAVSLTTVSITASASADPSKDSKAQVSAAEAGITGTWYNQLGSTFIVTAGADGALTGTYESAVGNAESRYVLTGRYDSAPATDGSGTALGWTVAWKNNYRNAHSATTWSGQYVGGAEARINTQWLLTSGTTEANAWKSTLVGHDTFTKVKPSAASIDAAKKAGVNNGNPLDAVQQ
Sequence of NADPH oxidase 2 (Homo sapiens) (P04839 whole entry, looked up): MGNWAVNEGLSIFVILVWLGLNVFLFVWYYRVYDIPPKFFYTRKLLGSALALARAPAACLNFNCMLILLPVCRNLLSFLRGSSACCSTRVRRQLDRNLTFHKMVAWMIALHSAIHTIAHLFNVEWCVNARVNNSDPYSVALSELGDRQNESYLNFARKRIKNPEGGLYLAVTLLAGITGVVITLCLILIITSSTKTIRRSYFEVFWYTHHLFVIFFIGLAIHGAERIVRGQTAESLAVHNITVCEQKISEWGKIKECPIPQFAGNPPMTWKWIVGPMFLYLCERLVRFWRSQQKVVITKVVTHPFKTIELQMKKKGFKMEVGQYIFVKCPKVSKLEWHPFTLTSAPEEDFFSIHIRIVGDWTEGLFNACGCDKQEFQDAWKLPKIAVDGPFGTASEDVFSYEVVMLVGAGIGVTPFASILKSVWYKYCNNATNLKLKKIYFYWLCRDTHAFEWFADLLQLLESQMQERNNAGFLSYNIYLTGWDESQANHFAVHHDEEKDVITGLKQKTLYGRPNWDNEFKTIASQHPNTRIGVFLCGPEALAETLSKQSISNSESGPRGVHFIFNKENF
Sequence of NADPH oxidase 5 (Homo sapiens) (Q96PH1 whole entry, looked up): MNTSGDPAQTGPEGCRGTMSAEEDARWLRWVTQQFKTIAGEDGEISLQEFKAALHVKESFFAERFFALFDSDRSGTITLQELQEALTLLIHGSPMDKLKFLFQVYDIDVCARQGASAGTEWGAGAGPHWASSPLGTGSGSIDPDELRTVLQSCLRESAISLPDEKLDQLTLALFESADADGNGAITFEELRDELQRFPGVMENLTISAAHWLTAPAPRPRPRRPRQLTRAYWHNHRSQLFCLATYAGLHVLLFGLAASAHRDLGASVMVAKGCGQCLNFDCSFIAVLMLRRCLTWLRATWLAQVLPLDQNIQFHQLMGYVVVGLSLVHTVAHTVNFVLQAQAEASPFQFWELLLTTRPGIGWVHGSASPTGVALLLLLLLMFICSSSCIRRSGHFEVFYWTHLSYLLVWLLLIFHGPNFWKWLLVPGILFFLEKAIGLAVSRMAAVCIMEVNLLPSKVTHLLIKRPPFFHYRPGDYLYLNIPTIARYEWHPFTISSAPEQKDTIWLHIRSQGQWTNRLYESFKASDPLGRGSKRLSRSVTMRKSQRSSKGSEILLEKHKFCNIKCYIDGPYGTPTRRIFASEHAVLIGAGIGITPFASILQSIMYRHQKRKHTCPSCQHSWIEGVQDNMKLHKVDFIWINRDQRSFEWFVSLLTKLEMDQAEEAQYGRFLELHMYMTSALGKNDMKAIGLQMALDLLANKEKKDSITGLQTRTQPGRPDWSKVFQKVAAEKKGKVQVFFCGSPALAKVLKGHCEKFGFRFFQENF

For the compound `NC(=O)NCC#Cc1ccc2c(c1)[C@]1(C(=O)N2)[C@H](c2ccccc2OCCO)N2[C@H](c3ccccc3)[C@H](c3ccccc3)OC(=O)[C@H]2[C@@H]1C(=O)NC[C@H](O)c1ccccc1`, the composite z-score in assay [1] was -0.287; in assay [6] it was 0.83; in assay [7] it was -0.101; with Torsin-1A (Homo sapiens) [8] it was 0.142; with Torsin-1A (Homo sapiens) [9], -0.487; in assay [10] it was -0.174. Besides, the composite z-score in assay [12] was -0.103. For the same compound, the z-score in [2] was -2.62 (inactive); in assay [3], 0.129 (inactive); in assay [4] it was 0.0384 (inactive); in assay [5], -0.278 (inactive); in assay [11] it was 2.83 (inactive); in assay [13], 0.925 (inactive). Also, the z-score in [14] was -0.918 (inactive); in assay [15], -0.313 (inactive); in assay [16], -1.54 (inactive); in [17] it was 2.83; in assay [18] it was 1.74 (inactive); in assay [19], 0.869 (inactive). The z-score in assay [20] came out at 0.062.
Regarding `CCOC(=O)C1=CC[C@@H](c2ccccc2F)N(S(=O)(=O)c2ccc(C)cc2)[C@H]1c1ccccc1`, the composite z-score is 0.483 in assay [1]; 0.872 in assay [6]; -0.045 in [7]; 0.263 in the assay with Torsin-1A (Homo sapiens) [8]; 0.388 in the assay with Torsin-1A (Homo sapiens) [9]; 0.649 in assay [10]. In assay [12], this compound yielded a composite z-score of -0.0544. Besides, the z-score is -3.92 (inactive) in assay [2]; 0.0947 (inactive) in assay [3]; 0.827 (inactive) in assay [4]; 0.649 (inactive) in assay [5]; -1.33 (inactive) in assay [11]; 0.353 (inactive) in assay [13]. The z-score in [14] is 1.17 (inactive); in [15], 0.0175 (inactive); in [16] it was 0.338 (inactive); in [17], -0.445; in [18] it was 0.941 (inactive); in [19] it was 0.6 (inactive). In assay [20], this compound registered a z-score of 2.18.
Take `O=C1CS(=O)(=O)C(c2cccc([N+](=O)[O-])c2)N1c1ccccc1` (stereo not given): the composite z-score in [1] is 0.388; in assay [6] it was 0.392; in assay [7], 1.03; with Torsin-1A (Homo sapiens) [8] it was 0.909; with Torsin-1A (Homo sapiens) [9], 0.655; in [10], 0.781. The compound also gave a composite z-score in [12] of 0.683. Also, the z-score in assay [2] was -1.67 (inactive); in assay [3], -1.16 (inactive); in assay [4] it was -0.231 (inactive); in assay [5], -1.44 (inactive); in assay [11], 2.48 (inactive); in assay [13], -0.625 (inactive). The z-score is -1.38 (inactive) in assay [14]; -0.903 (inactive) in assay [15]; -1.68 (inactive) in assay [16]; 1.93 in assay [17]; 0.227 (inactive) in assay [18]; 0.38 (inactive) in assay [19]. Also, the z-score in assay [20] came to 1.79.
Take `CCN(CC)c1ccc(N2CC=CC34O[C@@H]5/C=C\CCCOC(=O)C5[C@H]3C(=O)N(C(C)CO)[C@@H]4C2=O)cc1` (stereo not given in full): the composite z-score was -0.367 in assay [1]; -0.245 in [6]; -0.0986 in [7]; -0.428 with Torsin-1A (Homo sapiens) [8]; -0.539 with Torsin-1A (Homo sapiens) [9]; 1.19 in assay [10]. This compound displayed a composite z-score in assay [12] of -0.0814. The z-score in [2] is 0.307 (inactive); in [3], -1.6 (inactive); in [4] it was 1.01 (inactive); in assay [5], -0.695 (inactive); in [11], 1.56 (inactive); in [13] it was 0.733 (inactive). Moreover, the z-score in [14] is -0.264 (inactive); in [15], 1.33 (inactive); in [16], -0.306 (inactive); in [17], 0.0073; in assay [18], 0.275 (inactive); in assay [19], -0.0723 (inactive). Further, in [20], the z-score was determined as 0.83.
On to `CCOC(=O)C1=C[C@@H](c2ccccc2)N(S(=O)(=O)c2ccc(C)cc2)[C@H]1c1ccc(OC)cc1`, for which the composite z-score in assay [1] was 0.943; in assay [6], 0.689; in assay [7] it was 0.29; in the assay with Torsin-1A (Homo sapiens) [8] it was 0.162; with Torsin-1A (Homo sapiens) [9], 0.513; in [10] it was -0.0921. This compound came in with a composite z-score in assay [12] of 1.02. The z-score was -2.61 (inactive) in assay [2]; 0.173 (inactive) in [3]; -0.275 (inactive) in [4]; -0.0617 (inactive) in [5]; -1.11 (inactive) in assay [11]; 1.18 (inactive) in assay [13]. The z-score in [14] was 1.07 (inactive); in assay [15] it was 0.106 (inactive); in [16], 0.512 (inactive); in assay [17], -0.887; in assay [18], 0.156 (inactive); in assay [19], 1.02 (inactive). In [20], this compound came in with a z-score of -0.348.
